Source: PubChem BioAssay AID1159580 (chemical genetic matrix, 2015)
In all, about 5,500 compounds went through this assay and about 2,000 (36%) were called active. About 18% were inconclusive and are not listed. Rule as the data show it: active = normalized growth mostly below about 0.91 (no sharp cut-off); inconclusive = no clear call, values can overlap the other calls; inactive = mostly above about 0.92. The list shows a part of the results.

Experiment: chemical genetic growth profiling, strain panel (AID 1159580);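 also: tested at 20 µM; growth read once vehicle control cultures reached saturation at 30 °C; 1 = growth at the plate median or of vehicle wells; lower values mean less growth of the strain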
Details: growth OD

Measured: normalized growth

C[n+]1ccccc1/C=N/O
inactive: S. cerevisiae deletion strains, locus YJR066W, strain TOR1, stronger effect = lower value 0.986 | S. cerevisiae deletion strains, locus YKL009W, strain mrt4, stronger effect = lower value 1.03 | S. cerevisiae deletion strains, locus YKL068W, stronger effect = lower value 1.01 | S. cerevisiae deletion strains, locus YKL085W, strain MDH1 (second series), stronger effect = lower value 1 | S. cerevisiae deletion strains, locus YKL085W, strain MDH1, stronger effect = lower value 1 | S. cerevisiae deletion strains, locus YKL160W, strain elf1, stronger effect = lower value 0.997 | S. cerevisiae deletion strains, locus YKL190W, strain CNB1, stronger effect = lower value 1.01 | S. cerevisiae deletion strains, locus YKR001C, strain vps1, stronger effect = lower value 0.989 | S. cerevisiae deletion strains, locus YKR026C, strain gcn3, stronger effect = lower value 1.01 | S. cerevisiae deletion strains, locus YKR091W, strain srl3, stronger effect = lower value 0.993 | S. cerevisiae deletion strains, locus YLL001W, strain dnm1, stronger effect = lower value 0.973 | S. cerevisiae deletion strains, locus YLL026W, stronger effect = lower value 0.996 | S. cerevisiae deletion strains, locus YLL041C, strain sdh2, stronger effect = lower value 0.985 | S. cerevisiae deletion strains, locus YLR027C, strain aat2, stronger effect = lower value 1.01 | S. cerevisiae deletion strains, locus YLR039C, strain RIC1, stronger effect = lower value 1.01 | S. cerevisiae deletion strains, locus YLR058C, strain SHM2, stronger effect = lower value 1.01 | S. cerevisiae deletion strains, locus YLR102C, strain apc9, stronger effect = lower value 0.994 | S. cerevisiae deletion strains, locus YLR113W, strain HOG1, stronger effect = lower value 0.999 | S. cerevisiae deletion strains, locus YLR221C, strain rsa3, stronger effect = lower value 1.02 | S. cerevisiae deletion strains, locus YLR258W, strain gsy2, stronger effect = lower value 0.991 | S. cerevisiae deletion strains, locus YLR262C, strain YPT6 (second series), stronger effect = lower value 1.02 | S. cerevisiae deletion strains, locus YLR262C, strain YPT6, stronger effect = lower value 1 | S. cerevisiae deletion strains, locus YLR268W, strain sec22, stronger effect = lower value 0.998 | S. cerevisiae deletion strains, locus YLR320W, strain mms22, stronger effect = lower value 0.981 | S. cerevisiae deletion strains, locus YLR330W, strain CHS5, stronger effect = lower value 1.01 | S. cerevisiae deletion strains, locus YLR342W, strain FKS1 (second series), stronger effect = lower value 1 | S. cerevisiae deletion strains, locus YLR342W, strain FKS1, stronger effect = lower value 1.02 | S. cerevisiae deletion strains, locus YLR357W, strain rsc2, stronger effect = lower value 0.958 | S. cerevisiae deletion strains, locus YLR370C, strain arc18, stronger effect = lower value 1.01 | S. cerevisiae deletion strains, locus YLR371W, strain rom2, stronger effect = lower value 0.993 | S. cerevisiae deletion strains, locus YLR384C, strain iki3, stronger effect = lower value 1 | S. cerevisiae deletion strains, locus YLR418C, strain cdc73, stronger effect = lower value 0.983 | S. cerevisiae deletion strains, locus YML016C, strain PPZ1, stronger effect = lower value 1.01 | S. cerevisiae deletion strains, locus YML032C, strain rad52, stronger effect = lower value 0.989 | S. cerevisiae deletion strains, locus YML120C, strain ndi1, stronger effect = lower value 1.02 | S. cerevisiae deletion strains, locus YML124C, strain tub3, stronger effect = lower value 1 | S. cerevisiae deletion strains, locus YMR058W, strain fet3, stronger effect = lower value 1.01 | S. cerevisiae deletion strains, locus YMR078C, strain ctf18, stronger effect = lower value 0.993 | S. cerevisiae deletion strains, locus YMR125W, strain sto1, stronger effect = lower value 1 | S. cerevisiae deletion strains, locus YMR129W, stronger effect = lower value 0.998 | S. cerevisiae deletion strains, locus YMR205C, strain PFK2, stronger effect = lower value 1.01 | S. cerevisiae deletion strains, locus YMR223W, strain ubp8, stronger effect = lower value 1.01 | S. cerevisiae deletion strains, locus YMR231W, strain pep5, stronger effect = lower value 0.996 | S. cerevisiae deletion strains, locus YMR307W, strain GAS1, stronger effect = lower value 0.992 | S. cerevisiae deletion strains, locus YNL067W, strain RPL9B, stronger effect = lower value 1 | S. cerevisiae deletion strains, locus YNL071W, strain lat1, stronger effect = lower value 1.01 | S. cerevisiae deletion strains, locus YNL128W, strain TEP1, stronger effect = lower value 1.02 | S. cerevisiae deletion strains, locus YNL153C, strain GIM3, stronger effect = lower value 1.01 | S. cerevisiae deletion strains, locus YNL183C, strain NPR1, stronger effect = lower value 0.924 | S. cerevisiae deletion strains, locus YNL209W, strain ssb2, stronger effect = lower value 1.02 | S. cerevisiae deletion strains, locus YNL233W, strain BNI4, stronger effect = lower value 0.999 | S. cerevisiae deletion strains, locus YNL248C, strain rpa49, stronger effect = lower value 0.978 | S. cerevisiae deletion strains, locus YNL250W, strain rad50, stronger effect = lower value 1.01 | S. cerevisiae deletion strains, locus YNL271C, strain bni1, stronger effect = lower value 1.01 | S. cerevisiae deletion strains, locus YNL298W, strain CLA4, stronger effect = lower value 1.01 | S. cerevisiae deletion strains, locus YNL307C, strain MCK1, stronger effect = lower value 0.992 | S. cerevisiae deletion strains, locus YNL322C, strain KRE1 (second series), stronger effect = lower value 0.991 | S. cerevisiae deletion strains, locus YNR049C, strain mso1, stronger effect = lower value 1.01 | S. cerevisiae deletion strains, locus YNR052C, strain pop2, stronger effect = lower value 1 | S. cerevisiae deletion strains, locus YOL006C, strain TOP1, stronger effect = lower value 1.01 | S. cerevisiae deletion strains, locus YOL012C, strain htz1 1.12 | S. cerevisiae deletion strains, locus YOL147C, strain pex11, stronger effect = lower value 1 | S. cerevisiae deletion strains, locus YOR001W, strain rrp6, stronger effect = lower value 0.992 | S. cerevisiae deletion strains, locus YOR061W, strain CKA2, stronger effect = lower value 1.01 | S. cerevisiae deletion strains, locus YOR069W, strain VPS5, stronger effect = lower value 1.01 | S. cerevisiae deletion strains, locus YOR070C, strain gyp1, stronger effect = lower value 1 | S. cerevisiae deletion strains, locus YOR080W, strain dia2, stronger effect = lower value 1 | S. cerevisiae deletion strains, locus YOR083W, strain WHI5, stronger effect = lower value 0.948 | S. cerevisiae deletion strains, locus YOR106W, strain vam3, stronger effect = lower value 0.995 | S. cerevisiae deletion strains, locus YOR136W, strain idh2, stronger effect = lower value 0.993 | S. cerevisiae deletion strains, locus YOR144C, strain elg1, stronger effect = lower value 0.994 | S. cerevisiae deletion strains, locus YOR184W, strain ser1, stronger effect = lower value 0.985 | S. cerevisiae deletion strains, locus YOR231W, strain MKK1, stronger effect = lower value 1.02 | S. cerevisiae deletion strains, locus YOR265W, strain rbl2, stronger effect = lower value 1 | S. cerevisiae deletion strains, locus YOR270C, strain vph1, stronger effect = lower value 1.04 | S. cerevisiae deletion strains, locus YOR290C, strain snf2, stronger effect = lower value 1.03 | S. cerevisiae deletion strains, locus YOR316C, strain cot1, stronger effect = lower value 1 | S. cerevisiae deletion strains, locus YPL051W, strain arl3, stronger effect = lower value 1.02 | S. cerevisiae deletion strains, locus YPL055C, strain LGE1, stronger effect = lower value 1.04 | S. cerevisiae deletion strains, locus YPL078C, strain atp4, stronger effect = lower value 0.992 | S. cerevisiae deletion strains, locus YPL106C, strain sse1, stronger effect = lower value 0.99 | S. cerevisiae deletion strains, locus YPL240C, strain hsp82, stronger effect = lower value 1 | S. cerevisiae deletion strains, locus YPL256C, strain CLN2, stronger effect = lower value 1.01 | S. cerevisiae deletion strains, locus YPR119W, strain clb2, stronger effect = lower value 0.998 | S. cerevisiae deletion strains, locus YPR141C, strain kar3, stronger effect = lower value 0.997 | S. cerevisiae deletion strains, locus YPR163C, strain tif3, stronger effect = lower value 1.01 | S. cerevisiae deletion strains, locus YPR167C, strain met16, stronger effect = lower value 0.992 | S. cerevisiae deletion strains, strain wtn01, stronger effect = lower value 0.993 | S. cerevisiae strains, strain wild type, stronger effect = lower value 1.01
